We go through 16 molecules from PubChem BioAssay (NCI).

Test systems include T-47D breast; BT-549 breast; MDA-MB-435 melanoma; SW-620 colon; MCF7 breast; HCT-116 colon; HCC-2998 colon; KM12 colon.
Common to all, as to assay: NCI-60 one-dose screen, 48 h (100 = growth as untreated, 0 = no growth, -100 = all killed)
Common to all, as to conditions: 10 µM unless noted

About 83,000 compounds went through this panel and 20% of them were active in at least one assay; those are over-represented in the sample as a whole.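 Single-dose data. Exposure time 48 hours. Values below 10 considered active.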 A number with no mark means an inactive call. Calls of active or inactive are those of the source.

In the case of `O=c1c2ccccc2sc2c(N3CCCC3)nc3ccccc3c12`, the growth was 81.2% with T-47D breast; 111% with BT-549 breast; 112% in the test with MDA-MB-435 melanoma; 95% in the test with SW-620 colon; 65.8% in the test on MCF7 breast; 78% in the test on HCT-116 colon. Also, the values for the growth in the test on HCC-2998 colon and in the test on KM12 colon were 107% and 85.5%, respectively.
In the case of `O[C@@H]1CCO[C@H](c2ccc3ccccc3c2)C1`, the growth is 89.4% in the test on T-47D breast; 105% with BT-549 breast; 106% in the test with MDA-MB-435 melanoma; 105% in the test with SW-620 colon; 103% with MCF7 breast; 96.6% in the test on HCT-116 colon. Further, the growth in the test with HCC-2998 colon was 98.6%; with KM12 colon, 104%.
For `NC(=NCCCOc1ccc(F)cc1)Nc1ccc(Cl)c(Cl)c1`, the growth is 29.2% in the test on T-47D breast; 91.2% in the test on BT-549 breast; 79% in the test on MDA-MB-435 melanoma; 60.4% in the test with SW-620 colon; 18.1% with MCF7 breast; 45.6% in the test with HCT-116 colon. In addition, the growth in the test with HCC-2998 colon was -45.7% (active); with KM12 colon, 76.5%.
For `OC[C@@H](O)C(O[C@@H]1O[C@H](CO)[C@H](O)[C@H](O)[C@H]1O)[C@H](O)[C@@H](O)CO` (stereo partly drawn), the growth with T-47D breast is 105%; in the test with BT-549 breast, 107%; in the test on MDA-MB-435 melanoma, 95.4%; in the test with SW-620 colon, 102%; in the test on MCF7 breast, 106%; in the test on HCT-116 colon, 113%. For the same molecule, the values for the growth with HCC-2998 colon and in the test with KM12 colon were 95.6% and 103%, respectively.
For `COC(=O)c1oc2c(C(C)=O)c(OCCCN(C)C)ccc2c1C`, the growth in the test on T-47D breast is 103%; in the test with BT-549 breast, 215%; with MDA-MB-435 melanoma, 107%; in the test on SW-620 colon, 106%; with MCF7 breast, 148%; in the test on HCT-116 colon it was 53.9%. Further, the values for the growth in the test with HCC-2998 colon and in the test with KM12 colon were 116% and 100%, respectively.
`CN1C(=O)C2(NN=C(c3cccc4ccccc34)S2)c2ccccc21` (stereo not drawn): the growth is 5.27% (active) with T-47D breast; 30.1% with BT-549 breast; 57.8% in the test with MDA-MB-435 melanoma; 35.5% with SW-620 colon; 24% in the test on MCF7 breast; 14.8% in the test with HCT-116 colon. Further, the growth was 51.7% in the test with HCC-2998 colon and 30.8% with KM12 colon.
Regarding `COc1cc(-c2nc(N)n(CC(=O)Nc3ccc(/C(C)=N\O)cc3)n2)cc(OC)c1OC`, the growth in the test with T-47D breast is 91.2%; in the test with BT-549 breast it was 108%; with MDA-MB-435 melanoma it was 82%; in the test on SW-620 colon, 95.2%; in the test with MCF7 breast it was 89.2%; with HCT-116 colon, 101%. In addition, the growth was 102% in the test on HCC-2998 colon and 97.3% in the test on KM12 colon.
For the molecule `COc1cc2c(cc1OC)-c1c(oc3c4c(ccc3c1=O)OC(C)(C)C=C4)CO2`, the growth is 39.2% in the test with T-47D breast; 52.6% in the test with BT-549 breast; 61.2% in the test on MDA-MB-435 melanoma; 89.8% in the test with SW-620 colon; 48.8% in the test on MCF7 breast; 40.3% in the test with HCT-116 colon. Besides, the growth was 81.5% in the test on HCC-2998 colon and 76.8% with KM12 colon.
`NC(=S)NNC1CCCCC1`: the growth was 80% in the test on T-47D breast; 88.4% in the test on BT-549 breast; 106% in the test with MDA-MB-435 melanoma; 99.7% with SW-620 colon; 88.8% in the test with MCF7 breast; 91.8% in the test with HCT-116 colon. The growth was 100% in the test on HCC-2998 colon and 99.9% in the test on KM12 colon.
On to `FC(F)(F)c1cn(CCN2CCOCC2)c2ncnc(Cl)c12`, for which the growth with T-47D breast was 95.1%; with BT-549 breast it was 93.6%; with MDA-MB-435 melanoma, 56.5%; in the test with SW-620 colon it was 53.7%; with MCF7 breast, 97.5%; in the test with HCT-116 colon, 15.4%. Besides, the growth was 75.2% with HCC-2998 colon and 101% in the test with KM12 colon.
Regarding `Cc1c(C(C)(C)C)cc(C(C)(C)C)c2c1CN(C)CO2`, the growth in the test on T-47D breast was 104%; in the test on BT-549 breast it was 110%; in the test with MDA-MB-435 melanoma, 113%; with SW-620 colon, 117%; in the test with MCF7 breast it was 99.8%; in the test on HCT-116 colon, 104%. In addition, the growth in the test on HCC-2998 colon was 101%; in the test with KM12 colon it was 113%.
Take `Nc1ncnc2c1c(-c1ccc(Oc3ccccc3)cc1)nn2C[C@H]1SSC[C@@H]1O`: the growth with T-47D breast was -20.3% (active); in the test with BT-549 breast, 78.1%; in the test with MDA-MB-435 melanoma, -92.9% (active); with SW-620 colon, 51.1%; in the test with MCF7 breast, 14.5%; in the test with HCT-116 colon, 13%. Also, the growth in the test on HCC-2998 colon is 72.1%; with KM12 colon, 32.6%.
With `CCCC(=O)Oc1ccc(/C(=C(\C)c2ccc(Cl)cc2)c2ccc(OCCN(CC)CC)cc2)cc1`, the growth in the test with T-47D breast was -33.1% (active); in the test with BT-549 breast, 22.7%; with MDA-MB-435 melanoma, -85.9% (active); with SW-620 colon, -80.2% (active); in the test with MCF7 breast it was -78.4% (active); in the test with HCT-116 colon, -86.7% (active). The growth in the test on HCC-2998 colon was -65.4% (active); in the test with KM12 colon, -44.4% (active).
Consider `[2H]c1nc(Nc2ncc(F)c(-c3cc(F)c4nc(C)n(C(C)C)c4c3)n2)c([2H])c([2H])c1CN1CCN(CC)CC1`, for which the growth in the test on T-47D breast is 71.8%; with BT-549 breast, 55.4%; in the test with MDA-MB-435 melanoma it was 51.9%; in the test on SW-620 colon it was 33.8%; with MCF7 breast, 25.9%; in the test on HCT-116 colon, 20.6%. Moreover, the figures for the growth in the test on HCC-2998 colon and in the test with KM12 colon were 64.1% and 31.9%, respectively.
As for `O=C(O)c1cc2ccccc2cc1Nc1ccccc1`, the growth is 89.3% with T-47D breast; 113% in the test on BT-549 breast; 103% with MDA-MB-435 melanoma; 105% in the test with SW-620 colon; 76.2% in the test with MCF7 breast; 89.7% in the test with HCT-116 colon. Also, the growth in the test on HCC-2998 colon is 99.1%; in the test with KM12 colon it was 109%.
Take `O=C(Nc1ccc(-n2ccc3c(NC(=O)c4ccccc4)ncnc32)cc1)Nc1ccc(Cl)c(C(F)(F)F)c1`: the growth with T-47D breast was 12%; with BT-549 breast, 56%; with MDA-MB-435 melanoma, 7.71% (active); with SW-620 colon it was 12.6%; in the test on MCF7 breast, -51.3% (active); in the test with HCT-116 colon it was -77.6% (active). Also, the values for the growth in the test on HCC-2998 colon and in the test on KM12 colon were 30.8% and -25.4% (active), respectively.
